Compound activity from PubChem.
ALDH1A1 block: qHTS Assay for Inhibitors of Aldehyde Dehydrogenase 1 (ALDH1A1). Purified ALDH1A1, NADH fluorescence, propionaldehyde substrate. Potency, µM (series often up to 75.3 µM), for the others: at the top dose activity, negative = inhibition, hits mostly inhibitors. 220,000 tested, 7.3% active. AID 1030, 2008; active means well fitted inhibition curve with a large enough effect, not every such curve was filed as active; inconclusive means small, poorly fitted or top-dose-only effect, or another doubt; inactive means no such curve, though single readings can be large or run the other way;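 further: plate controls were no enzyme wells and a reference inhibitor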
Target sequence (P00352 whole entry, looked up): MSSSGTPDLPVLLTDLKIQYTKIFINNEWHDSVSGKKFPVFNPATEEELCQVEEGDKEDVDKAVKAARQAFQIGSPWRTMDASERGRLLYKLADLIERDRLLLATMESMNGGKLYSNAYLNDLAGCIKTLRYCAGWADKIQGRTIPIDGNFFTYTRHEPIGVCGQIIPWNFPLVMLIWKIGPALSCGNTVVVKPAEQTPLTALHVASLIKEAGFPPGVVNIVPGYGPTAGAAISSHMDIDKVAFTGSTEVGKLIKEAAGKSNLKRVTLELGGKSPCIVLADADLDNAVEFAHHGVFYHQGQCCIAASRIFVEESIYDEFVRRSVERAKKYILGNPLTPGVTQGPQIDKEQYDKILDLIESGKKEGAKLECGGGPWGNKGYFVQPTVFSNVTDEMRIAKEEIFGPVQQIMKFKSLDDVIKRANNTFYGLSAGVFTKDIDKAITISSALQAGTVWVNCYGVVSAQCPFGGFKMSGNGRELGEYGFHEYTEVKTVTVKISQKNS
NPSR antagonist: qHTS Assay for Antagonists of the Neuropeptide S Receptor: cAMP Signal Transduction; CHO-NPSR cells, cAMP TR-FRET, antagonist mode; AID 1461, 2008; Potency, µM (series often up to 38.3 µM), for inactives: at the top dose activity change, negative = inhibition, actives largely listed as inhibitors; 220,000 tested, 1% active; Q6W5P4; further: nearly all actives have a fitted effect of over 50% in size
Tau ThT inhib: qHTS for Inhibitors of Tau Fibril Formation, Thioflavin T Binding; Microtubule-associated protein tau (Homo sapiens), P10636; recombinant tau K18 P301L, heparin-induced fibrillization, ThT fluorescence; Potency, µM (highest dose often 57.4 µM), for inactives: at the highest dose activity, negative = inhibition, most hits filed as inhibitors; 270,000 tested, 2.1% active; AID 1460, 2008; further: nearly all actives have a fitted effect of over 55% in size
Target sequence (P10636 561-689 P618L limits assumed): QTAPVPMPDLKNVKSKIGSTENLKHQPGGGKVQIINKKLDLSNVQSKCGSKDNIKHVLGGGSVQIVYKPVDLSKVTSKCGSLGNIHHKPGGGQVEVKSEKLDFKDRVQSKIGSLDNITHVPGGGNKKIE
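Aggregation was driven by heparin (20 uM final) acting on recombinant tau […] bearing P301L in 100 mM sodium acetate pH 7; fibrils were detected with Thioflavin T.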
Tau FP inhib: qHTS for Inhibitors of Tau Fibril Formation, Fluorescence Polarization; Microtubule-associated protein tau (Homo sapiens), P10636; K18 P301L tau heparin fibrillization, Alexa594 FP, 6 h; Potency, µM (highest dose often 57.7 µM), for inactives: at the highest dose activity, negative = inhibition, usual class: inhibitors; 280,000 tested, 0.39% active; further: nearly all actives have a fitted effect of over 55% in size
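K18 P301L tau (15 uM unlabeled/0.24 uM Alexa 594-labeled, final) + compound + heparin 20 uM final; 100 mM NaOAc pH 7; 6 hr 37 C; ThT 30 uM final added, 1 hr RT; FP ex 555/em 632 nm.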
HPGD block: qHTS Assay for Inhibitors of HPGD (15-Hydroxyprostaglandin Dehydrogenase) | 15-hydroxyprostaglandin dehydrogenase [NAD(+)] (Homo sapiens), P15428 | 150,000 tested, 4.3% active | Potency, µM, inactives show at the highest dose activity change, negative = inhibition, most hits filed as inhibitors | purified HPGD, NADH fluorescence kinetic, PGE2 substrate; active means well fitted inhibition curve with a large enough effect, not every such curve was filed as active; inconclusive means small, poorly fitted or top-dose-only effect, or another doubt; inactive means no such curve, though single readings can be large or run the other way
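NADH formation kinetics: reaction with 30 uM PGE2 and 1 mM NAD+ (final), 20 nM enzyme, Tris-HCl pH 8 with Tween 20, after 15 min compound preincubation at room temperature. Fluorescence change, last versus first of five reads.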
Tau fluor cs: Counterscreen qHTS for Inhibitors of Tau Fibril Formation, Fluorescence Polarization; tau K18 P301L Alexa594 fluorescence, heparin fibrillization; Potency, µM (titrated, usually from 57.7 µM), for inactives: at the top dose activity change, negative = decrease; 280,000 tested, 0.93% active; further: nearly all actives have a fitted effect of over 55% in size
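Human tau K18 P301L (15 uM unlabeled, 0.24 uM Alexa 594-labeled) in 100 mM sodium acetate pH 7 with 20 uM heparin, 6 hr at 37 C. ThT 30 uM added, 1 hr ambient; Alexa 594 FP and total fluorescence read at 555/632 nm.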
The depositor's hits bear a star; ? = inconclusive; . = no result given; [ ] = dose if it differs, or a comment. Most compounds without a hit are left out; they make up all but 9.5% or so of the library. Unless noted, the call rests on the fitted dose curve; in most records, active means well fitted curve in the direction sought with a large enough effect; inconclusive means small, poorly fitted or top-dose-only effect, or another doubt; inactive means no such curve, though single readings can be large; an effect the other way counts as inactive or inconclusive. Unless noted, on the % scale 0 is the no-effect control and ±100 the full control effect; potency means the concentration at half of the fitted maximal effect.

SMILES | ALDH1A1 block | NPSR antagonist | Tau ThT inhib | Tau FP inhib | HPGD block | Tau fluor cs
C=CCN1C(=O)/C(=C/c2ccc(OCC(=O)O)cc2)S/C1=N/c1nccs1 | 5.01µM* | -11.4% | ? | 5.0% | -18.8% | -0.1%
CCC1CCCCN1C(=O)CSc1nc(N)cc(N)n1 (stereo not drawn) | 8.91µM* | 11.6% | -4.0% | 1.2% | . | 9.2%
Cc1ccccc1C(=O)NC(=S)Nc1ccc(Oc2ccc(Cl)cc2)cc1 | ? | ? | ? | -6.0% | -2.9% | -19.7%
CCOC(=O)C1=C(C)c2ccccc2N(C(=O)OC)C1(C)C(=O)OCC (stereo not drawn) | 31.6µM* | . | ? | -0.1%[81.3 µM] | ? | -11.3%[81.3 µM]
Cc1cc2ccccc2n1CCNC(=O)c1ccc(S(=O)(=O)N2CCOCC2)cc1 | 10µM* | -11.2%[46.1 µM] | ? | -12.0% | -3.1% | -22.9%
C=CC(=O)N=c1sc2ccccc2n1-c1ccccc1 | 0.224µM* | -16.2% | -9.2% | -3.9% | . | -9.9%
O=[N+]([O-])c1ccc(N2CCN(Cc3ccccc3)CC2)nc1 | 20µM* | -22.6% | ? | -6.6% | . | -8.1%
CCOc1ccc(Cn2nnc(C(=O)Nc3cccc(SC)c3)c2N)cc1 | . | . | 8.4% | ? | . | -26.5%
COc1ccccc1CNc1nc(-c2ccccc2CN(C)C)nc2ccccc12 | -1.6% | . | -6.8% | -3.6% | -5.4% | -4.5%
COc1ccc(-c2csc3nc(-c4cccnc4)nc(Cl)c23)cc1OC | ? | -9.3% | -4.1% | 4.3% | ? | -3.6%
Cc1ccc(S(=O)(=O)N2CCN(CC(=O)N/N=C\c3ccc(Cl)c([N+](=O)[O-])c3)CC2)cc1 | 8.91µM* | -34.9% | -7.2% | 7.6% | -2.3% | -29.4%
O=C(/C=C/c1ccco1)N1CCN(C/C=C/c2ccccc2)CC1 | 12.6µM* | -8.1%[46.1 µM] | -17.2% | 0.6% | -22.6% | -7.7%
C=CCN1C(=O)/C(=C/c2ccc(O)c(OC)c2)S/C1=N/c1nccs1 | 1µM* | -5.1% | ? | 0.4% | -16.7% | 28.2µM*[quencher]
COc1cc2c(cc1NS(=O)(=O)c1cccc(C#N)c1)n(C)c(=O)n2C | . | . | ? | -10.1% | . | -8.3%
Cc1noc(C)c1C(=O)N1CCC2(CCCN(C(=O)Nc3ccccc3)C2)CC1 | 2.8% | . | . | . | -4.9% | .
CCCCn1c(O)c(N=NC(=O)c2ccccc2NS(=O)(=O)c2cccs2)c2ccccc21 | 11.2µM* | -18.3% | ? | -6.4% | -12.8% | -0.3%
Cc1c(NC2=C(Cl)C(=O)N(c3ccccc3)C2=O)c(=O)n(-c2ccccc2)n1C | ? | -15.1%[46.1 µM] | ? | ? | -21.7% | -18.0%
Cc1cc(N2C(=O)C(O)=C(C(=O)c3ccc(C)o3)C2c2cccs2)no1 (stereo not drawn) | 22.4µM* | 7.94µM* | -5.3% | 5.8% | 28.2µM* | 8.7%
CCN(CC)c1ccc(NC(=O)CC2Oc3ccccc3NC2=O)c(C)c1 (stereo not drawn) | -10.2% | -10.9%[46.1 µM] | ? | 9.6% | -12.4% | -16.6%
Cc1cc(C)nc(N/N=C/c2ccccc2)n1 | 10µM* | -22.6%[46.1 µM] | -14.9% | -2.8% | 14.1µM* | -9.0%
CC#CCN1c2ccccc2[C@]23C[C@@H](C(=O)OC)N(S(=O)(=O)c4ccc(C(F)(F)F)cc4)C2=NC(C(=O)OC)=C(C(=O)OC)[C@H]13 | 1.8%[13.5 µM] | . | 1.4%[11.5 µM] | -4.9%[11.6 µM] | 1.9% | -3.1%[11.6 µM]
C=C1c2ccccc2O[C@H](C(=O)OCC)C1OC (mixture of isomers) | 31.6µM* | . | -12.7%[126 µM] | 0.2%[126 µM] | -10.7% | -1.9%[126 µM]
Cn1nc(C(=O)NCc2ccco2)c2ccccc2c1=O | 12.6µM* | 12.5% | 10.4% | 2.7% | -17.1% | 10.7%
CCOc1cc(C=O)cc(Br)c1OCC(N)=O | 7.94µM* | -1.3% | -4.8% | 0.5% | . | -2.6%
Cc1ccsc1/C=C1/SC(=O)N(CC(=O)N2CCOCC2)C1=O | -61.4% | -9.7%[46.1 µM] | -6.3% | 2.4% | -18.5% | -4.2%
SMILES | ALDH1A1 block | NPSR antagonist | Tau ThT inhib | Tau FP inhib | HPGD block | Tau fluor cs
O=C(c1noc2c1CCc1ccccc1-2)N1CCOCC1 | -13.7% | -6.1%[46.1 µM] | 8.7% | 3.6% | -22.6% | 8.1%
Cn1c(=O)cc(SCC(=O)NCC2CCCO2)c2ccccc21 (stereo not drawn) | 12.6µM* | ? | -22.0% | 1.2% | . | -16.3%
O=C(CCN1C(=O)C2CC=C(Cl)CC2C1=O)NCc1ccccc1 (stereo not drawn) | ? | -4.8%[46.1 µM] | -5.1% | -2.5% | -2.0% | -4.1%
CC(C)C[C@H](N)c1nnc(S(=O)(=O)Cc2cccc(F)c2)o1 | 12.6µM* | -28.6%[46.1 µM] | ? | -8.5% | -27.0% | -9.2%
O=C(O)CSc1ccc2ccccc2n1 | -58.0% | 20.7%[46.1 µM] | -14.2% | 9.4% | -17.9% | 2.5%
CN(C)c1oc(-c2ccccc2Cl)nc1C#N | ? | -18.8%[46.1 µM] | -6.8% | -3.9% | -15.9% | -9.7%
Cc1ccc(OCC(=O)c2ccc3c(c2)CCCC3)cc1C | -1.4% | -17.1%[46.1 µM] | ? | -2.6% | 31.6µM* | -5.6%
CCc1cc(C(=O)OC)c(NC(=O)CCC(=O)O)s1 | 17.8µM* | 0.3%[46.1 µM] | 5.5% | -0.9% | 12.6µM* | -0.3%
Cc1cc2ccccc2n1CCNC(=O)c1ccc(Br)o1 | 5.62µM* | 28.1% | ? | -15.3% | . | -13.0%
O=C(c1cccc([N+](=O)[O-])c1)N1c2ncnn2C2(CCCCC2)[C@@H]2CCCC[C@@H]21 | . | . | 1.3% | 6.2% | . | -12.3%
CCOc1ccc(NC(=O)Nc2ccc3nsnc3c2)cc1 | 1.6% | -10.1% | 14.1µM* | 16.3% | . | 12.6µM*[quencher]
O=C(Nc1cccnc1)c1noc2c1CCCC2 | 22.4µM* | ? | -2.5% | -1.5% | -13.6% | 0.9%
Cn1c(=O)c2c(-c3ccc(Br)cc3)n(Cc3ccc(F)cc3)cc2n(C)c1=O | . | . | ? | -12.7% | . | -20.7%
CCC1CCCCN1C(=O)CSc1nnc(-c2ccc(OC)cc2)o1 (stereo not drawn) | ? | 3.9% | -9.4% | 3.3% | -11.6% | -4.2%
CCN1CCCc2cc(CN(CCN3CCOCC3)C(=S)Nc3ccc(OC)cc3)ccc21 | ? | -24.0% | -9.6% | -0.1% | . | -22.0%
CC(C)N(Cc1nnc(-c2ccccc2Cl)o1)C(=O)c1cccc(C#N)c1 | 6.31µM* | -16.5%[46.1 µM] | -9.9% | -0.7% | -1.4% | -3.7%
CN1CCc2cccc3c2C1Cc1ccc(O)c(O)c1-3 (stereo not drawn) | ? | -12.1%[46.1 µM] | 17.8µM* | 31.6µM* | 5.01µM* | 28.2µM*[quencher]
C=CC[C@@H]1C=C[C@@H](O/N=C\[C@@H](NS(=O)(=O)c2ccc(C)cc2)[C@H](C)/C=C\CC(=O)OC)[C@@H](CO)O1 | ? | . | -1.0%[11.5 µM] | -6.6%[11.6 µM] | . | -3.3%[11.6 µM]
O=C1/C(=C/c2cccnc2)CCc2c1[nH]c1ccccc21 | ? | 36.3% | 7.08µM* | -0.8% | . | -23.4%
O=C(CSc1ccc2nnc(-c3cccs3)n2n1)N1CCCC1 | ? | -7.7% | -10.1% | -9.5% | . | -7.5%
